# D1 agonist = activates the human D1 dopamine receptor. P21728. HEK293 T-REx D1 cells, calcium flux, agonist mode. activation, % at 2 µM. actives 1% (n = 360,000). AID 504660; also: 0% is about no effect
#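 Tetracycline-induced HEK293 TREx D1 cells, force-coupled to calcium signalling, were dye-loaded with a no-wash calcium kit. Compound was pin-added after a 10 s baseline. Fluorescence was read kinetically at 1 cycle/s for 180 s, with calcium rises flagged as agonism.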
# D1 potentiator = enhances dopamine response at the human D1 receptor; P21728; HEK293 TREx D1 cells, calcium flux, dopamine EC20 potentiation; potentiation, % at 10 µM; actives 0.036% (n = 360,000); AID 504651; in the data active = potentiation above about 30%; also: 0% is about no effect
# D1 antag = antagonists of human D1 dopamine receptor; P21728; HEK293 TREx D1 cells, calcium flux, dopamine EC80; stronger effect = lower value; activity change, negative = inhibition, % at 10 µM; actives 3.2% (n = 360,000); AID 504652; in the data active = activity change below about -30%; also: % is scaled to controls: 0 for no effect and ±100 for the full control effect
#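 Tetracycline-induced HEK293 Trex D1 cells, force-coupled to calcium, dye-loaded; compounds added and read 180 s, then EC80 dopamine added and calcium flux tracked kinetically another 180 s.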
# TRHR ag = agonists of human TRH receptor. TRHR cells, calcium flux fluo-8, FDSS agonist mode. actives 0.18% (n = 360,000). P34981. activation, % at 2 µM; also: 0% is about no effect
# Target sequence (P34981 whole entry, looked up): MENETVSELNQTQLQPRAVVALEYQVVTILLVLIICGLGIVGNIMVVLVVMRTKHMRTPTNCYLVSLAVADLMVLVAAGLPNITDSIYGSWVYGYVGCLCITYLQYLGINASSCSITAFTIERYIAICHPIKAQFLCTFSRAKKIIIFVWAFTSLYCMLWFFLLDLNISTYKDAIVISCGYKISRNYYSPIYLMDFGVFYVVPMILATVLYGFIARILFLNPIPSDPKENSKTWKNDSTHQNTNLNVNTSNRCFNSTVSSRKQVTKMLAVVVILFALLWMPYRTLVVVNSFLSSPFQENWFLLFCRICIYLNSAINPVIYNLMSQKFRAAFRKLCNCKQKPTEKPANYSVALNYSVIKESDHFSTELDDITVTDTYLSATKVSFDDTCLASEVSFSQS
#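 Read-out: compound-evoked intracellular calcium rise in TRHR cells, fluo-8 dye, kinetic FDSS fluorescence at 1 s/cycle following a 10-cycle baseline. Cells cultured overnight before dye loading (30 min–1.5 h, RT).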
# TRHR enhancer = TRH receptor (human) allosteric enhancement | TRHR cells, fluo-8 calcium fluorescence, EC20 TRH enhancement | enhancement, % at 2 µM | P34981 | actives 0.66% (n = 360,000); in the data active = enhancement above about 30%; also: 0% is about no effect
#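 Enhancer read-out: after compound pinning and an initial kinetic agonist-mode read, an EC20 of TRH (10 nM final) was injected and fluo-8 calcium signal (Ex 480/Em 530) followed at 1 s/cycle for 100 cycles in TRHR-expressing cells.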
# The depositor's hits bear a star; ! = not confirmed by another sample. Sampled rows, rich in hits. Any-hit rate of the full collection: about 4.6%. Rule as the data show it, unless noted: active = activation above about 30%; inactive = the rest.
SMILES,D1 agonist,D1 potentiator,D1 antag,TRHR ag,TRHR enhancer
Cc1nc2cc(-c3ccccc3)nn2c(C)c1CCC(=O)NC(C)c1ccc2c(c1)OCCO2 (stereo unspecified),-1.8,-5.0,-11.4,0.2,2.4
Cc1cccc(NS(=O)(=O)c2cccc(C(=O)Nc3cccc(C(=O)O)c3)c2)c1,9.1,6.0,-21.7,-0.3,0.0
COc1ccc2c(CNC3CCCCCC3)c(C(=O)O)n(Cc3ccc(C)cc3)c2c1,0.1,-1.2,0.4,0.4,-3.3
Nc1nc(Nc2cccc(Cl)c2)sc1C(=O)c1ccc(F)cc1,-1.7,-4.9,-36.9*,-0.1,-0.4
CCc1ccc(N=C2NC(=O)/C(=C/c3cc(OC)c(OC)c(OC)c3)S2)cc1,3.3,-4.4,-25.6,-0.1,-0.3
COC(=O)CSc1ncnc2scc(-c3ccccc3)c12,9.1,-8.3,-2.8,2.8,-3.1
CC(C)c1ccc(NC(=O)c2cc(S(=O)(=O)NC3CCCCC3)ccc2F)cc1,-0.4,-2.4,-9.1,0.5,2.8
O=C(NCc1cccs1)C1CCN(C(=O)NCc2ccccc2)CC1,-0.5,-0.2,-84.4*,-0.1,0.7
Cc1cccc(-n2nc3c(c2NC(=O)c2ccco2)CS(=O)(=O)C3)c1C,5.1,-15.2,-41.0*,1.7,12.9
O=C(COc1ccc(Cl)cc1Cl)Nc1ccc(C(=O)OC2CCCCC2)cc1,0.2,0.9,-4.9,0.1,-8.3
CCCOc1ccc(C2=NC(c3ccc(F)cc3)=Nc3ccc(OC)cc3N2)cc1,5.6,1.4,-8.0,-1.8,0.6
CCCn1cc(S(=O)(=O)c2ccc(C)cc2)c(=O)c2cc(F)c(N3CCCC3)cc21,1.1,-0.8,-5.9,-0.1,-0.3
CCn1nc(C)cc1C(=O)N1CCCC(C(=O)c2ccc(Oc3ccccc3)cc2)C1 (stereo unspecified),5.2,-0.7,-34.7*,-0.9,9.1
CCCCOc1ccc(C(=O)CCN2CCOCC2)cc1,9.8,-8.0,-34.4*,-1.2,0.4
CC(=O)N1CCOc2ccc(S(=O)(=O)NCc3ccccc3Cl)cc21,0.8,-4.2,-32.1*,-0.3,0.0
Cn1ncc2c(NCc3cccc(Cl)c3)ncnc21,1.7,-2.5,-38.4*,-0.7,-10.1
OCCNc1ncnc2c1cnn2Cc1ccccc1,1.8,-2.5,9.5,0.2,2.2
CCOc1ccc(N2CC(C(=O)Nc3ccccn3)CC2=O)cc1 (stereo unspecified),-0.7,-9.2,-36.2*,-0.1,-2.3
CN(CC(=O)Nc1cccc(F)c1)C(=O)C1CC(=O)N(Cc2ccco2)C1 (stereo unspecified),3.2,13.7,1.1,-0.2,2.6
O=C(C1CC(Cl)CN1S(=O)(=O)c1ccc(Cl)cc1)N1CCOCC1 (stereo unspecified),-0.6,-5.2,-36.2*,0.5,-6.3
CCOc1ccc(C2C(=O)N(C3CCCCCC3)CC(=O)N2CCc2ccccc2)cc1OC (stereo unspecified),-1.4,-0.7,12.9,-0.4,-8.2
COC(=O)C1=C(C)N(C)C(C)=C(C(=O)OC)C1c1ccc(C(=O)OC)cc1,0.1,-1.1,-2.7,0.9,5.7
Cc1onc(-c2ccccc2)c1C(=O)N/N=C/c1ccccc1OC(C)C,3.7,-4.0,-31.5*,-0.2,-6.3
CCOC(=O)c1ccc(NC(=O)c2oc(=O)c3ccccc3c2-c2ccccc2)cc1,4.6,-0.5,-48.2*,1.1,19.6
Oc1ccc2[nH]ccc2c1,2.7,-4.2,-30.4*,0.3,-0.9
SMILES,D1 agonist,D1 potentiator,D1 antag,TRHR ag,TRHR enhancer
Cc1nc(SCCC(=O)O)c2ccccc2n1,1.4,-3.8,-1.9,0.3,8.8
O=C(COc1ccccc1Cl)Nc1ccc(N2CCCC2)cc1,0.8,-2.1,-29.1,-0.1,1.5
Cc1ccc(-c2cccc(C3CC=CC4C3C(=O)N(Cc3ccccc3)C4c3cc(C)ccc3F)c2)cc1 (stereo unspecified),1.8,-9.5,-66.5*,-0.6,11.9
CC1(C)Cc2cccc(OCC(=O)NCc3ccccc3F)c2O1,2.5,0.1,-35.4*,0.2,-0.9
Cc1cccc(N2CCN(C(=O)/C=C/c3cccs3)CC2)c1C,8.0,-7.1,-41.5*,1.1,1.0
O=C(NC1CC2CCCC(C1)N2Cc1ccccc1)c1ccc([N+](=O)[O-])cc1 (stereo unspecified),4.4,0.8,-56.6*,-0.3,2.8
CCc1nc2nc(C)c(NS(=O)(=O)c3ccc(C(C)(C)C)cc3)c(=O)n2[nH]1,-0.5,-0.2,-72.3*,0.5,6.9

# Screening results deposited in PubChem by National Center for Advancing Translational Sciences (NCATS).
